# Laboratory results taken from PubChem BioAssay (EPA / NIEHS).
# Calls of active or inactive are those of the source. Rule for the calls: active = hit-call score of the fitted dose curve at least 0.9, where 1 is the maximum; inactive = score below 0.9.
# Read-out: DNA damage-inducible transcript 3 (DDIT3), DDIT3 (gene 1649)
# Test: LTEA_HepaRG_DDIT3: Life Technologies and Expression Analysis (LTEA) Assay for DNA damage-inducible transcript 3 (DDIT3) using HepaRG (AID 2283488)
# Settings: mRNA level, 48 h; actives raise or lower the signal
# In short: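 HepaRG cells, 48 h after plating, exposed 48 h in serum-free induction medium to 8 half-log concentrations up to 100 uM in 0.5% DMSO, in duplicate. DDIT3 mRNA measured by TaqMan qRT-PCR, normalized to ACTB, GAPDH and POLR2A. Fitted bidirectionally against DMSO.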
Compound,outcome,AC50
Oc1ccc(O)cc1,inactive,–
CC(C)c1cccc(C(C)C)c1,inactive,–
NC=O,inactive,–
CCc1nc(N)nc(N)c1-c1ccc(Cl)cc1,–,77.8 µM (active)
Cn1cnc2c1c(=O)[nH]c(=O)n2C,inactive,–
CC(=O)[C@@]1(O)CC[C@H]2[C@@H]3CCC4=CC(=O)CC[C@]4(C)[C@H]3CC[C@@]21C,inactive,–
Cc1cn([C@H]2C=C[C@@H](CO)O2)c(=O)[nH]c1=O,inactive,–

# Read-out: Pro-epidermal growth factor (Homo sapiens) (UniProt P01133)
# Test: LTEA_HepaRG_EGF: Life Technologies and Expression Analysis (LTEA) Assay for Epidermal growth factor (EGF) using HepaRG (AID 2283489)
# Settings: mRNA level, 48 h; actives raise or lower the signal
# In short: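 HepaRG, 48 h dosing, 100 uM top, half-log x8, 0.5% DMSO. Readout: TaqMan qRT-PCR (Fluidigm array), housekeeping-normalized. Gain or loss of signal fit vs DMSO.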
Compound,outcome,AC50
CC(=O)OCC(COC(C)=O)OC(C)=O,inactive,–
CCCC(=O)O,inactive,–
Cc1cc(Cc2ccc(N)c(C)c2)ccc1N,–,50 µM (active)
CCCCC(CC)CO (stereo not given),inactive,–
CC1(C)C(=O)NC(=O)N1CO,inactive,–
O=C(O)CC(O)(CC(=O)O)C(=O)O,inactive,–
CCCCCCC(CCCCCCCCCCC(=O)OCC(COC(C)=O)OC(C)=O)OC(C)=O (stereo not given),inactive,–
NC1CCCCC1,inactive,–
CC(C)(O)c1ccc(CNC(=O)c2cccnc2Oc2ccc(F)cc2)cc1,inactive,–
C=CCCCCCCCCCCCC,inactive,–
CC(C)OC(=O)C(C)(C)Oc1ccc(C(=O)c2ccc(Cl)cc2)cc1,inactive,–
O=C(Oc1ccccc1)c1cccc(C(=O)Oc2ccccc2)c1,inactive,–
CN(C)C(=O)NC1(c2ccccc2)CCN(CCC[C@]2(c3ccc(Cl)c(Cl)c3)CCCN(C(=O)c3ccccc3)C2)CC1,inactive,–
O=C1OC(c2ccc(O)cc2)(c2ccc(O)cc2)c2ccccc21,inactive,–
CC(=O)OC1CC(C)OC(C)O1 (stereo not given),inactive,–
O=C(O)c1cccnc1,inactive,–
NCCOCCOCCN,inactive,–
O=C1O[C@H]([C@H](O)CO)C(O)=C1O,inactive,–
